Reference: the supplement of paper PMC11732987, “Enantioselective OTUD7B fragment discovery through chemoproteomics screening and high-throughput optimisation” (Communications Chemistry, 2025)

What was measured:
Experiment in all cases: log2 ratio of Biotin-Ahx-Ub-VS probe labelling (fragment/DMSO); higher = less target engagement (more negative = stronger competition), active = hit call of the paper (q ≤ 0.05, log2 ratio ≤ -1)
Details in all cases: compound concentration: 200 uM; treatment time: 3 h
[1] = target: USP34 (UniProt Q70CQ2)
Chain of USP34 (Q70CQ2 whole entry, the tested form may be a part): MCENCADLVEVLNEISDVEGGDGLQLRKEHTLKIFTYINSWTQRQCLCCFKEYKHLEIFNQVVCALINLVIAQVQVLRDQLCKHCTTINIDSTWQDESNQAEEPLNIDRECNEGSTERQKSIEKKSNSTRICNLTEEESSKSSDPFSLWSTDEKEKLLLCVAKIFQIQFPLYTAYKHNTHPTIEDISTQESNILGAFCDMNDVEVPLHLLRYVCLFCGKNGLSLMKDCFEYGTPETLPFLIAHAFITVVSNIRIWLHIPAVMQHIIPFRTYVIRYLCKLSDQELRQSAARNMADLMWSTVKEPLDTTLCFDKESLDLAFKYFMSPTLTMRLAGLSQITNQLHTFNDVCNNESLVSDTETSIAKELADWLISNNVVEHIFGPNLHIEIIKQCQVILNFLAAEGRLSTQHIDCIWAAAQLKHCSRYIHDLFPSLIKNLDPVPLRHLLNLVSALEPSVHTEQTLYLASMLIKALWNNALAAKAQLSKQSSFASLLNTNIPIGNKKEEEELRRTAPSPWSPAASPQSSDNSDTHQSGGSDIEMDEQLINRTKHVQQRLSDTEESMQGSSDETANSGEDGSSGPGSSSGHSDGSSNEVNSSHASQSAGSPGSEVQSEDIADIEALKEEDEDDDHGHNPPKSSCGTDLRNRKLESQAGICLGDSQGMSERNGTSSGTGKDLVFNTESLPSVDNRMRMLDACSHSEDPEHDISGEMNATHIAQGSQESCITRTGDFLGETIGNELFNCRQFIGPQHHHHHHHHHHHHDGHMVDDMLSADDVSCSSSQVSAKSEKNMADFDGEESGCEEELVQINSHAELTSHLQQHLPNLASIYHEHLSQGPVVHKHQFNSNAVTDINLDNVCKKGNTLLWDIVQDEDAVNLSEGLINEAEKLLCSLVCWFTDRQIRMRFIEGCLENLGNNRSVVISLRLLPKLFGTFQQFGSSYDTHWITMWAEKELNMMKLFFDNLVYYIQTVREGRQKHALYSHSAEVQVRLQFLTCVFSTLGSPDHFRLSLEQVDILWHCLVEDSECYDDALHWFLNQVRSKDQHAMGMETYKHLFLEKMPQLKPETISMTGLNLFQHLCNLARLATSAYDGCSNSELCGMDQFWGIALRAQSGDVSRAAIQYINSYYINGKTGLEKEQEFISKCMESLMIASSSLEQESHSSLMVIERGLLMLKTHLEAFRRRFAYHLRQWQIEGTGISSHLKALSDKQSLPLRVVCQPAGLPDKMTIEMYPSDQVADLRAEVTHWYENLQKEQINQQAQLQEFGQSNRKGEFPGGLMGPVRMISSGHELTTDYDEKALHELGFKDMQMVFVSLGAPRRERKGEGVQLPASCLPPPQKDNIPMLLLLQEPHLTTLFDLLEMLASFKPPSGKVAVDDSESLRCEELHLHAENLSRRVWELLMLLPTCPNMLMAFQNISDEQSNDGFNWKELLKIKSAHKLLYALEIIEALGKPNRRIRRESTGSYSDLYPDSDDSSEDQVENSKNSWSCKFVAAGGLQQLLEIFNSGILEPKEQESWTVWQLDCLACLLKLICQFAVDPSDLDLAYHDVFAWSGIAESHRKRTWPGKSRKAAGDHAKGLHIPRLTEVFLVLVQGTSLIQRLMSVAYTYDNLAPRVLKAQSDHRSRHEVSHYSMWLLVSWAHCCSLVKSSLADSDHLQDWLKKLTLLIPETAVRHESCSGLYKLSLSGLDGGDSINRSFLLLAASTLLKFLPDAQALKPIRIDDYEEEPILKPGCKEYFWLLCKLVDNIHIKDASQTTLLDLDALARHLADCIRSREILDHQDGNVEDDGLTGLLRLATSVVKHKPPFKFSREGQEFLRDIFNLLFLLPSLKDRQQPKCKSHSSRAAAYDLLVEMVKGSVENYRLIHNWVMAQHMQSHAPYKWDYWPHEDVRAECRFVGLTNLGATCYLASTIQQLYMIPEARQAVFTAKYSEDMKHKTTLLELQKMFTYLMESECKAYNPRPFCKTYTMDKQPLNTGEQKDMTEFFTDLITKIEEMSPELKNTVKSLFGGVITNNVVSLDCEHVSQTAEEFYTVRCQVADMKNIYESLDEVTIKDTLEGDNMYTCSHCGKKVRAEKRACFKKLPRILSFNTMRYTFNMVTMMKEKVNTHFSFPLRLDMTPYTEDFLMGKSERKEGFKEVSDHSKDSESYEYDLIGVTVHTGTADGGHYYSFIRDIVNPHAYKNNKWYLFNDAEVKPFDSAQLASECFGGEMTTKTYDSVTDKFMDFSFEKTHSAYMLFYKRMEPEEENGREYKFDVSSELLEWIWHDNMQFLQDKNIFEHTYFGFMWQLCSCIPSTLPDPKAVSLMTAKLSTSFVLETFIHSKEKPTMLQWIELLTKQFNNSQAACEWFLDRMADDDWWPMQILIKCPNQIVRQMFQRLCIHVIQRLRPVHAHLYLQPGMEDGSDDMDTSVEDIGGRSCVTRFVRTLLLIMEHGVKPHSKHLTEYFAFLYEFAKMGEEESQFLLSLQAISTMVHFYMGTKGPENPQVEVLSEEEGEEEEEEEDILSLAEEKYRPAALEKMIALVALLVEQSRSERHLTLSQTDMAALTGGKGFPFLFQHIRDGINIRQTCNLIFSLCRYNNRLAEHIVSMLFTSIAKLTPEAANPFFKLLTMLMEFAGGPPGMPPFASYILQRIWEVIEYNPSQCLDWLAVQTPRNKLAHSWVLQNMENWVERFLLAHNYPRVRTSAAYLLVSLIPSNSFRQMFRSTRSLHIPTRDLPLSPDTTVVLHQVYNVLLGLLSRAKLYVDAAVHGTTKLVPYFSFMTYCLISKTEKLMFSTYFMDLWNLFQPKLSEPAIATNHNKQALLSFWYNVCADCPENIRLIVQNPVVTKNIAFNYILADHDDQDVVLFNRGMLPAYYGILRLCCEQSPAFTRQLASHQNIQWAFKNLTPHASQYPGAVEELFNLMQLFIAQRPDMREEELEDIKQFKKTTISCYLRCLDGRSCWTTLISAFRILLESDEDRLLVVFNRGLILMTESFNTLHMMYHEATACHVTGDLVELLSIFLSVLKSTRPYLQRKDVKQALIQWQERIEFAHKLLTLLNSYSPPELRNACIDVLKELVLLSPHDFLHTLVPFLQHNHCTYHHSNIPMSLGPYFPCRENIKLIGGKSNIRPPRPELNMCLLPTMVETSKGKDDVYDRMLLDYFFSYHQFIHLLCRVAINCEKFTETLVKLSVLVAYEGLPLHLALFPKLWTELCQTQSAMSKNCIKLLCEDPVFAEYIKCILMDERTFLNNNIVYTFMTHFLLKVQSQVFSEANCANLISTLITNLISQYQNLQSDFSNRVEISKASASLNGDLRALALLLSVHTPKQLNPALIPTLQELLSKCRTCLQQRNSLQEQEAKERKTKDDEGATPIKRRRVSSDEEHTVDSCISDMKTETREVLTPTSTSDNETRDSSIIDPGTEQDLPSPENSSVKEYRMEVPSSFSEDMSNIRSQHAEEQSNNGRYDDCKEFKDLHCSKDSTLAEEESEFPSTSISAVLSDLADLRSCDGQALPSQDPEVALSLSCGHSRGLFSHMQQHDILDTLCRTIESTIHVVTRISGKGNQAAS
Method in brief: (§1)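 Labelling with Biotin-Ahx-Ub-VS (0.5 µM final, 1 h) followed a 3 h triplicate treatment of HEK293T lysate (495 µg per sample, Tris/CHAPS/IGEPAL buffer with protease inhibitors) with fragment at 200 µM or vehicle. Labelled DUBs were NeutrAvidin-enriched, digested with LysC and trypsin, and run by diaPASEF LC-MS/MS. The values, average log2 fragment/vehicle ratios by unpaired t-test, come from global-median-normalised Spectronaut label-free quantities. Proteins with ≥2 unique peptides were used.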

[2] = target: T1, USP36 (UniProt Q9P275)
T1 sequence (whole entry): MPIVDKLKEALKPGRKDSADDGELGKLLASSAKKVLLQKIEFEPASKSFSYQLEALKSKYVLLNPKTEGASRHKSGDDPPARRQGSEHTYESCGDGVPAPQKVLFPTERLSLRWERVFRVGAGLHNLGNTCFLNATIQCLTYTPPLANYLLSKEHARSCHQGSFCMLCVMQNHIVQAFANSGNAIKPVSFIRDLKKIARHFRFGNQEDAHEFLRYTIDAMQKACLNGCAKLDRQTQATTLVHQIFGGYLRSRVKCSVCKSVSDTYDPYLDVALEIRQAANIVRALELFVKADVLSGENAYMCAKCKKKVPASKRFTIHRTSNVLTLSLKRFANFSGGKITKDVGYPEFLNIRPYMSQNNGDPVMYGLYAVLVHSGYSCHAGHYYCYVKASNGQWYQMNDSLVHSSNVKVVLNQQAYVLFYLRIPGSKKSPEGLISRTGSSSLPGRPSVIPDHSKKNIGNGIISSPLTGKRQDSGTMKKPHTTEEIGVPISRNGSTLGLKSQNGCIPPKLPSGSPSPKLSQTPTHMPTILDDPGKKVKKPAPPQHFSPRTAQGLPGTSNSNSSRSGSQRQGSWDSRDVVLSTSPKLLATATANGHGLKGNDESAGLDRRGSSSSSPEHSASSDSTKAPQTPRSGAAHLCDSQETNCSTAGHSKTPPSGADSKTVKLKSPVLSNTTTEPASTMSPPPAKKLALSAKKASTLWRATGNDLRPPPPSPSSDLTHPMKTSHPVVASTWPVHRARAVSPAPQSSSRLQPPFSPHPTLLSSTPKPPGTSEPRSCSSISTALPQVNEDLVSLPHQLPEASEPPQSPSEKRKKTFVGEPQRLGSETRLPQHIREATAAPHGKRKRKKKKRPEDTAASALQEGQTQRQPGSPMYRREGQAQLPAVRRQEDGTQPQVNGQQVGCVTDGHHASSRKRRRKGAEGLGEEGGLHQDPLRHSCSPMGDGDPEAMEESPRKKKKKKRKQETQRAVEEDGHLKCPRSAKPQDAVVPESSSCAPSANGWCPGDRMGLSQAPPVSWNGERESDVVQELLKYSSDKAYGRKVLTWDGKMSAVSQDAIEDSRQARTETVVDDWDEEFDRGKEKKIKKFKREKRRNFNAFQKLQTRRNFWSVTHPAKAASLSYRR
Method in brief: as §1

[3] = target: T2, USP38 (UniProt Q8NB14)
T2 sequence (whole entry): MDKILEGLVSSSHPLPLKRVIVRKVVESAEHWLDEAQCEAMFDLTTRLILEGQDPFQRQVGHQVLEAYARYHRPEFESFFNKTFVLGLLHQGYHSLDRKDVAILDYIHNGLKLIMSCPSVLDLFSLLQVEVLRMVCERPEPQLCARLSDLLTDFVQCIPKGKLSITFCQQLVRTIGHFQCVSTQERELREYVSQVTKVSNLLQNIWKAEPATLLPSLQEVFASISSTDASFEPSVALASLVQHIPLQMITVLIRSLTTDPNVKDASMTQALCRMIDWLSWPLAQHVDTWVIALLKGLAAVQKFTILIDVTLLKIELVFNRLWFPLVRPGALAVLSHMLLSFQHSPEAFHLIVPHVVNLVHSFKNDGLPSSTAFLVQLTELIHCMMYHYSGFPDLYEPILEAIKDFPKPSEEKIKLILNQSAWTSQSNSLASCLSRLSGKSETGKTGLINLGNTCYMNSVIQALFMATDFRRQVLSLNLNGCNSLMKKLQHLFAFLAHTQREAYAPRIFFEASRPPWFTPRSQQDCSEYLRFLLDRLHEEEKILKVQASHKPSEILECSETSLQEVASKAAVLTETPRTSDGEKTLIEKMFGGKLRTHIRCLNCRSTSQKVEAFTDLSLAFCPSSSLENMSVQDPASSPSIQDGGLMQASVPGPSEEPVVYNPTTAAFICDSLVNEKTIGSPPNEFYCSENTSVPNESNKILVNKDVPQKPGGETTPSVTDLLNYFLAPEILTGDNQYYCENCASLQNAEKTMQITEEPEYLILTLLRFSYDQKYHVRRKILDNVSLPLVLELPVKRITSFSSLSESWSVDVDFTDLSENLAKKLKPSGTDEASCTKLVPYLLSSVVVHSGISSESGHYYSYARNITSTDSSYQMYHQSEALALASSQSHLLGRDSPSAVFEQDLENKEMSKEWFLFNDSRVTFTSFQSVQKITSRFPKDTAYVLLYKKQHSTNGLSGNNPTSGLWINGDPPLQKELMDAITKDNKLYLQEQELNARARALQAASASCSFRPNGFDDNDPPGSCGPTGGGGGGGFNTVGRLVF
Method in brief: as §1

[4] = target: T3, USP39 (UniProt Q53GS9)
T3 sequence (whole entry): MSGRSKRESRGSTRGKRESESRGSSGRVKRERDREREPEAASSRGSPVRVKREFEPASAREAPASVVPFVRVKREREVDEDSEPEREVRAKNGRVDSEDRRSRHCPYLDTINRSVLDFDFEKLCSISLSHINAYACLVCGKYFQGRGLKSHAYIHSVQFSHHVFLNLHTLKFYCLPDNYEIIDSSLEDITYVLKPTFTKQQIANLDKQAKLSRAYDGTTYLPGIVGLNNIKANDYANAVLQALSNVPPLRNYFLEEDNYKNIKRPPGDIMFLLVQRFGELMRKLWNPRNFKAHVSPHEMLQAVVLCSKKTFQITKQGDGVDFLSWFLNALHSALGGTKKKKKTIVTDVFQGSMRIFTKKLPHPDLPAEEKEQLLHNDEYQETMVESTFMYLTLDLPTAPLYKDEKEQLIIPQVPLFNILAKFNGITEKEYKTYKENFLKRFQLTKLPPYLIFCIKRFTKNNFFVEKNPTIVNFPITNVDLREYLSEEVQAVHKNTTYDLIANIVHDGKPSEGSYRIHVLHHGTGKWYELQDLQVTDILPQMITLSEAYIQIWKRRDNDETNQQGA
Method in brief: as §1

[5] = target: T4, USP4 (UniProt Q13107)
T4 sequence (whole entry): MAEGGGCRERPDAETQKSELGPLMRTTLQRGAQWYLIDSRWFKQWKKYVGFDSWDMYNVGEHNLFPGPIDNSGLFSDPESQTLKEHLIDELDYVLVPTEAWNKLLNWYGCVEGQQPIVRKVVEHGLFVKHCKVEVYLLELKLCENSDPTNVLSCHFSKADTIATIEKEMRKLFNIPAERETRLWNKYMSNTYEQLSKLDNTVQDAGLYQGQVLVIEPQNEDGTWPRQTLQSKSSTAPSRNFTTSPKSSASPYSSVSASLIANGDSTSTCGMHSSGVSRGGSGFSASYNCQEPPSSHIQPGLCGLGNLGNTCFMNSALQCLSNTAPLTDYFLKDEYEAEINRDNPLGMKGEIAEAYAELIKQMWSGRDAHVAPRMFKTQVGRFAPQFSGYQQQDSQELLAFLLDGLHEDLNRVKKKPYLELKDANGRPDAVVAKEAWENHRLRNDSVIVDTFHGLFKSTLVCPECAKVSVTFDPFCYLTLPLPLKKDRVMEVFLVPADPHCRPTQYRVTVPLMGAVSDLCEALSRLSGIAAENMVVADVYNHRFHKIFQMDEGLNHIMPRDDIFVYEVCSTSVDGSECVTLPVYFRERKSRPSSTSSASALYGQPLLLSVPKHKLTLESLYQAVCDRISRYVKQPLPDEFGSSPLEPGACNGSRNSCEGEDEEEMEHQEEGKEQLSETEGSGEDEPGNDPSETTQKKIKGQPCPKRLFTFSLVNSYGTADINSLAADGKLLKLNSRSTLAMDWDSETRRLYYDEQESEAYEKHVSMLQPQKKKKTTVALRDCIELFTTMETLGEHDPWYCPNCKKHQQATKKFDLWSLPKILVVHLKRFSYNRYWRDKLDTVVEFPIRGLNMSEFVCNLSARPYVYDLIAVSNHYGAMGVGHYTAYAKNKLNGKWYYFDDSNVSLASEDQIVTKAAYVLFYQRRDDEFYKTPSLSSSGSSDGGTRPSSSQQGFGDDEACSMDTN
Method in brief: as §1

Measured: log2 ratio of Biotin-Ahx-Ub-VS probe labelling

Cc1ccc(N2CCC(NC(=O)CCl)C2=O)cc1 (stereo not given)
inactive: [1] 0.132 | [2] -0.156 | [3] 0.0543 | [4] 0.064 | [5] 0.0879
